According to publication PMC4336329 (PLoS ONE, 2015):
In all, about 310,000 compounds went through this assay and about 14,000 (4.5%) showed an effect of 50% or more. Effects have a minus sign here. This excerpt belongs to a sample that is enriched for strong results.

These compounds were tested against human ether-à-go-go-related gene (hERG) potassium channel (human, UniProt Q12809) (assay: primary screen, population patch clamp on CHO cells stably expressing hERG; higher = less effect of the substance).
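Further: peak tail current of the secondary pulse compared with the same well before compound.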

Sequence of human ether-à-go-go-related gene (hERG) potassium channel (Q12809 whole entry, looked up): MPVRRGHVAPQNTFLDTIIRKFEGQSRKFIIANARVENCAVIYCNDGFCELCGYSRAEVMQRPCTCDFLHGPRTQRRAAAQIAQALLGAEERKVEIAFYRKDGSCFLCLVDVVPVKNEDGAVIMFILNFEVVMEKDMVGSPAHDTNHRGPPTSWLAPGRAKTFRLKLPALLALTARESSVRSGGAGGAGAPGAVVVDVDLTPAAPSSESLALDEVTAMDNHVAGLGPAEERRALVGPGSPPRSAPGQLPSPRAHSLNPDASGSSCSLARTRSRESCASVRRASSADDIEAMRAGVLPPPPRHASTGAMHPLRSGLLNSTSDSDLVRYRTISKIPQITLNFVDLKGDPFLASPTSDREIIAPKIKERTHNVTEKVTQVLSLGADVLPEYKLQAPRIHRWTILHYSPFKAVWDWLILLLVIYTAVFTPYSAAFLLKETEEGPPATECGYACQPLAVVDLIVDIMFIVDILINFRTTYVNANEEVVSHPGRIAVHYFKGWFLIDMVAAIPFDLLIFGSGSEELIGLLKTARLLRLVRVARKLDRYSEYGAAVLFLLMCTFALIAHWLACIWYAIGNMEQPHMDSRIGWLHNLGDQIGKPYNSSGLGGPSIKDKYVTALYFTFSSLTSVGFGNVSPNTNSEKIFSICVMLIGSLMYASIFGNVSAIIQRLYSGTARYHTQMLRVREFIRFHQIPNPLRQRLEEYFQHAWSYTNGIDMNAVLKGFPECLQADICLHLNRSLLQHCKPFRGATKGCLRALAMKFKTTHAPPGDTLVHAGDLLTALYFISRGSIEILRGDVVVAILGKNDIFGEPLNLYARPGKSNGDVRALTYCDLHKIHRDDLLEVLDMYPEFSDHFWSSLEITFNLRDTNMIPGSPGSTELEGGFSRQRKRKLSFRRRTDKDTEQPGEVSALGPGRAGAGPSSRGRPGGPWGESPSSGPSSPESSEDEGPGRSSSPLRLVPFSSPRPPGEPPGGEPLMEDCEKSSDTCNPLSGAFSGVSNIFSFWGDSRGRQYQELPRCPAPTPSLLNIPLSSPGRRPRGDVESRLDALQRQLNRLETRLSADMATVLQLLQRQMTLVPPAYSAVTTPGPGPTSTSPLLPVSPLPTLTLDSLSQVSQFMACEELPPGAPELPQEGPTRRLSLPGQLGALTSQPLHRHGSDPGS

SMILES	hERG current change (%, negative = inhibition) at 10uM [%]
CC(NC(=O)NCCCC(=O)O)(C(F)(F)F)C(F)(F)F	11.3
O=C(c1cc(-c2ccccc2)on1)N1CCCc2ccccc21	-18.1
CCOC(=O)N1CCN(C(=O)c2ccc3c(c2)sc2nc(-c4ccccc4)cn23)CC1	-49.3
Cc1ccc(S(=O)(=O)N2CCN(CC(=O)N/N=C\c3ccccn3)CC2)cc1	-36.3
Cc1cc(C(=O)N/N=C\c2ccc(COc3ccc([N+](=O)[O-])cc3)o2)ccc1[N+](=O)[O-]	-7.77
O=C(Nc1nc2ccccc2n1Cc1ccc(Cl)cc1)c1ccco1	5.47
CCn1c(SCc2nc3sc(C(=O)O)c(C)c3c(=O)[nH]2)nc2ccccc21	3.32
CCc1ccc(-c2cc(C(=O)Nn3cnnc3)c3ccccc3n2)cc1	10.7
CCOC(=O)N1CCc2c(sc3nc(SC(C)C)n(N)c(=O)c23)C1	-20.9
Cc1cc(C)c2c(CN3CCN(Cc4ccccc4)CC3)cc(=O)oc2c1C.Cl	-40.8
CCOC(=O)c1ccc(NC(=S)N(CCCN2CCN(CC)CC2)Cc2ccco2)cc1	-76.5
CCN1CCCC1CNC(=O)c1cc2c(OC)c(OC)c(OC)cc2[nH]1 (stereo not shown)	23.2
COc1cccc(CNC(=O)CSC(=S)N2CCCC2)c1	2.79
CCN(CC)CCNc1nc(-c2ccco2)c2c(c1C#N)CC(C)(C)OC2	-62.6
O=S(=O)(/N=C(/c1ccccc1)N1CCOCC1)c1ccc(F)cc1	23.7
Cc1cc(C)c(NC(=O)CSc2ccc(-c3ccccn3)nn2)c(C)c1	17.9
CCn1cc(C(=O)NCCc2ccccc2)c(=O)c2cc(S(=O)(=O)N(C)C)ccc21	7.05
Cc1ccc(OCC(=O)N2CCN(c3ccc([N+](=O)[O-])c(N4CCOCC4)c3)CC2)cc1	-71.4
Clc1ccc(SCCCCN2CCNCC2)cc1.O=C(O)C(=O)O	-48.7
Clc1ccc(OCCN2CCCCC2)cc1Cl.O=C(O)C(=O)O	-42.1
CC(C)(C)N1CC(c2nc3ccccc3n2Cc2ccccc2)CC1=O (stereo not shown)	-47.2
CCCc1cc(C(=O)Nc2ccccc2C(=O)OC)no1	7.76
CC(C)(C)NC(=O)COc1coc(CN2CCN(C(=O)c3ccco3)CC2)cc1=O	20.1

SMILES	hERG current change (%, negative = inhibition) at 10uM [%]
O=C(N/N=C\c1ccc(Cl)s1)c1ccc(Cn2cccn2)o1	-57.2
O=C(NCCN1C(=O)S/C(=C/c2ccccc2)C1=O)C1CCCN1C(=O)c1cccs1 (stereo not shown)	-26.9
Cc1ccc(C2(C)NC(=O)N(CC(=O)NCc3ccccc3Cl)C2=O)cc1 (stereo not shown)	9.54
COCCCNc1nnc(Cc2ccccc2)c2ccccc12	-31.4
CN(C)CCNC(=O)c1cc2c(s1)-c1ccc(Cl)cc1SC2	-81.1
O=C(COC(=O)CNS(=O)(=O)c1ccccc1)NC12CC3CC(CC(C3)C1)C2	-18
N#Cc1nc(-c2ccco2)oc1N1CCN(c2cccc(Cl)c2)CC1	-16.1
Cc1cccc(NC(=O)CSc2nc(COc3ccccc3)nc3ccccc23)c1C	13.5
Cc1ccccc1CSc1nnc(-c2ccccn2)n1C	-1.96
O=C(C1CCN(c2nc3ccc(Br)cc3s2)CC1)N1CCC2(CC1)OCCO2	-62.3
CC(C)(C)c1ccc(/C=N/OCC(=O)NCc2ccc(F)cc2)cc1	-2.59
CC(C)N(CCNS(=O)(=O)c1ccc(Cl)cc1)C(C)C.Cl	-28.1
CCOC(=O)C1(Cc2ccccc2)CCCN(C(=O)c2cn[nH]c2)C1 (stereo not shown)	13.4
NS(=O)(=O)c1ccc(NC(=O)CN2CCCc3ccccc32)cc1	-5.73
N#Cc1nc(-c2ccco2)oc1N1CCCC1	-11.1
Cn1c(OCc2cccnc2)nc2c1c(=O)n(Cc1ccc(F)cc1)c(=O)n2C	-51.9
CC(C)OCCCNC(=O)c1cc(-c2cccs2)nc2ccccc12	0.89
NC(=O)CC(NC(=O)Cc1cccc2ccccc12)c1ccc(NCCN2CCCCC2)c([N+](=O)[O-])c1 (stereo not shown)	7.38
COC(=O)c1c(NC(=O)C(=O)N2CCOCC2)sc2c1CCCC2	7.47
COc1ccc(NC(=O)CSc2ccc3nnc(-c4ccccn4)n3n2)c(OC)c1	-25.9
Cc1ccc(O)c(C(CC(=O)N2CCCC2)c2ccccc2)c1 (stereo not shown)	-18.9
N#Cc1c(SCC(=O)N2CCCCC2)nsc1SCC(=O)N1CCCCC1	16.5
CC(C)=CCN1CCN(C/C(Cl)=C/c2ccccc2)CC1CCO (stereo not shown)	-26.9

SMILES	hERG current change (%, negative = inhibition) at 10uM [%]
O=C(NCCCN1CCOCC1)c1cccc(S(=O)(=O)N2CCN(c3ccccc3)CC2)c1	-71.8
Cc1c(C#N)c(NC(=O)CCl)n(Cc2ccc(F)cc2)c1C	12.8
COc1ccc(CCN2CC(C(=O)N(C)Cc3ccc(C)o3)CCC2=O)cc1 (stereo not shown)	-6.77
COc1ccc(CCNC(=O)c2cnc3n(c2=O)CCS3)cc1OC	-5.87
CCc1c(C)sc(NC(=O)CN2CCN(C(=O)c3ccco3)CC2)c1C(=O)OC	-39.7
NC(=O)c1nsc(C(=O)N(c2cccc(F)c2)C(C(=O)NCc2ccccc2)c2ccc(O)cc2)c1N (stereo not shown)	-22.4
Cn1ncc(Br)c1C(=O)N1CCCC1	19
CCn1nc(NC(=O)c2ccco2)c2cc3ccccc3nc21	-0.887
O=C(CN1CCCC1)Nc1ccc(S(=O)(=O)N2CCCCC2)cc1	4.2
CCCOc1ccc(C(=O)OCCN2CCCCC2)c(O)c1.Cl	-58.7
CCN(CC)CCN(Cc1cc2cc(C)cc(C)c2[nH]c1=O)C(=S)NCc1ccco1	-52.5
CC(=O)c1c(NCCc2ccccc2)nc(=S)n(-c2ccccc2)c1C	7.04
CCc1cc(=O)[nH]c(SCCCF)n1	-50.2
Cc1ccc(SCC(=O)NC2CC2)cc1	13.3
CCOC(=O)[C@H]1[C@H]2COc3ccc(Cl)cc3[C@@H]2N2C(=O)c3cc(C)ccc3NC(=O)[C@@]12C	5.63
Cn1c(SCCS(=O)(=O)c2ccc(Cl)cc2)nnc1-c1ccccc1	-19.3
CCOC(=O)C1CCCN(Cc2cn[nH]c2-c2ccc(F)cc2F)C1 (stereo not shown)	-2.03
COc1ccc([C@H]2CC(=O)C=C(c3cc(Cl)ccc3OC)C2)cc1	7.4
CN(C)S(=O)(=O)c1cccc(NC(=O)C2Cc3ccccc3CN2C(=O)c2ccccc2)c1 (stereo not shown)	4.2
COCCn1c(C)nnc1SCC(=O)NNC(=O)c1ccc(Cl)cc1	16.4
CCOc1ccccc1CN1CCN(Cc2nc3c(s2)CCCC3)CC1CCO (stereo not shown)	-67.9
Cc1ccccc1-c1nn(-c2ccccc2)cc1C(=O)NCC(c1ccco1)N1CCCC1 (stereo not shown)	-14.3
Cc1ccc(-n2cc(CNC(C)c3cnn(C)c3C)c(-c3ccc(F)cc3)n2)cc1 (stereo not shown)	-30.7

SMILES	hERG current change (%, negative = inhibition) at 10uM [%]
COc1ccc(OC)c(S(=O)(=O)N2CCC3(CC2)CC(=O)c2ccccc2O3)c1	-47.1
CN(C)c1nc(NCc2ccccc2)nc(N/N=C/c2cccc(Br)c2)n1	29.7
Cc1ccc(C(=O)N2CCN=C2SCc2ccc([N+](=O)[O-])cc2)cc1C	2.84
O=C(c1ccc2c(c1)OCO2)C1CCCN(Cc2ccc(OC(F)F)cc2)C1 (stereo not shown)	-85.7
O=C(NCC1CCCCC1)C1(CC2CC(c3ccc(Cl)cc3)=NO2)CCNCC1 (stereo not shown)	-71.6
CN(C(=O)C1CCC(=O)N(CCc2ccc(Cl)cc2)C1)C1CCOCC1 (stereo not shown)	10.7
COc1ccc(N(C(=O)c2ccc(Cl)cc2)C2=CC3CCC(C2)N3C)cc1.Cl (stereo not shown)	-82
O=C(NC1CCN(S(=O)(=O)c2cccc(F)c2)CC1)c1ccc(F)cc1	14.6
O=C(CN1C(=O)CSc2ccccc21)NC1CCCC1	0.766
CN1CCC(NC(=O)c2cc(-c3cccc(Br)c3)nc3ccccc23)CC1	-69.7
Cl.NCC(c1ccccc1)(c1ccccc1)c1ccccc1	-15.5
O=C(CC1(O)C(=O)Nc2ccccc21)c1ccc2c(c1)OCO2 (stereo not shown)	-3.95
O=C(CCCC(=O)c1ccc(F)cc1)c1ccc(F)cc1	-25.8
COc1ccc(CNc2nc3nc(-c4ccccc4)cc(=O)n3[nH]2)cc1OC	-13.1
O=C(CSc1nnc(C2COc3ccccc3O2)o1)N1CCN(c2ccccc2)CC1 (stereo not shown)	8.03
C/C(=C/c1ccccc1)C(=O)N1CCN(c2ccc(F)cc2)CC1	-42.2
CC(O)CNc1nc2sc3c(c2c(=O)n1Cc1ccco1)CCCCC3 (stereo not shown)	4.61
Cc1cc(NC(=O)c2cccs2)ncc1NC(=O)C(C)(C)C	9.59
Cc1cc2c(cc3c(=O)n(CC(=O)NCCCN4CC(C)CC(C)C4)ncn32)s1 (stereo not shown)	-53.4
COc1ccc(CN2CCC(CO)(CCOc3ccccc3)CC2)cc1C	-81.8
CCSC(C)CC1C/C(=N/O)c2c(CC)noc2C1 (stereo not shown)	-24.2
COc1ccc(OCC(=O)OCC(=O)N2CC(=O)Nc3ccccc32)cc1	-3.16
